Dicer inh: inhibitors of human Dicer processing of pre-microRNA | 47,000 compounds, 6% hits | z-score at 25 µM | Q9UPY3 | cat-ELCCA pre-miR-21 Dicer processing, chemiluminescence; stronger effect = higher value; in the data active = z-score above about 3, passing the limit was not always enough;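 note: plate controls were vehicle for no effect and no enzyme for full effect; higher signal means more uncleaved substrate so more Dicer inhibition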
* marks the source's active call; other numbers are inactive results. The sample as a whole holds a higher share of hits than the screen did.

SMILES	Dicer inh
Cc1ccc(-c2nc(-n3c(C)ccc3C)sc2C)cc1Cl	-3.53
Cc1ccc(C)c(C(=O)CC2(O)C(=O)Nc3ccccc32)c1 (stereo not given)	1.65
CN(C)/C=C(\C#N)c1ccc(OCc2ccc(Cl)c(Cl)c2)cc1	1.26
CN(C)c1ccc(NC(=O)c2ncn[nH]2)cc1	0.51
CCOC(=O)c1ccc(NC(=O)CS(=O)(=O)C(C)C)cc1	-0.19
CNC(=O)c1c(NC(=O)c2ccco2)sc2c1CCC(C(C)(C)C)C2 (stereo not given)	0.51
Cc1ccc(S(=O)(=O)N2CCSC2c2cccc(Cl)c2)cc1 (stereo not given)	-0.62
CCOC(=O)NC(=O)/C(C#N)=C/c1ccc(N(C)C)cc1	3.41*
CCOC(=O)c1c(C)nsc1NN=C(C#N)C(=O)C(C)(C)C	0.5
Fc1cccc(Cl)c1CNC(=S)Nc1ccc(Cl)cc1	0.16
COc1ccc(N2C(=O)CC(N3CCCCC3)C2=O)cc1 (stereo not given)	0.16
O=C(Nc1ccc(Cl)cc1)c1cnc(Sc2ccccc2)cc1C(F)(F)F	-0.03
COc1ccc2[nH]c(=O)c(-c3ccccc3)c(O)c2c1	0.63
Cn1c(=O)c2c(ncn2CC(=O)NC2CCSC2=O)n(C)c1=O (stereo not given)	1.38
Cc1nonc1NC(=O)Nc1ccncc1	44.4
O=S1(=O)CC(Sc2cccs2)c2ccccc21 (stereo not given)	0.21
CC(C)NC(=O)c1nn2c(C(F)(F)F)cc(-c3cccs3)nc2c1Br	-0.6
O=C(Nc1ccccc1)c1cc2sccc2s1	0.23
O=C1C(=O)C(c2ccccc2)C(=O)C1c1ccccc1 (stereo not given)	1.64
CCOC(=O)c1c(C)nc2ccc(Cl)cc2c1-c1ccccc1	0.82
O=c1c(F)cn(Cc2ccc(F)cc2)c(=O)n1Cc1ccc(F)cc1	-0.72
COc1ccc(C2CC(=O)c3cnc(N4CCc5ccccc5C4)nc3C2)cc1OC (stereo not given)	-0.95
Cn1c(=O)c([N+](=O)[O-])c(O)c2c(=O)n(-c3ccccc3)c(=O)n(-c3ccccc3)c21	-1.45
S=C(NCc1csc2ccccc12)NCC1CC1	4.01*
COc1ccc(Br)cc1C1C2=C(Nc3c1c(=O)[nH]c(=O)n3C)c1ccccc1C2=O (stereo not given)	-1.15
SMILES	Dicer inh
COc1ccc(-c2noc(-c3ccc(C)c(C)c3)n2)cc1OC	1.49
COc1ccc(-c2c(C)nn3c(-c4ccccc4)cc(C)nc23)cc1OC	2.17
Cn1c(/C=C/c2ccc3c(c2)OCO3)nc2ccccc2c1=O	6.24*
FC(F)(F)c1cnc(N2CCN(Cc3c[nH]c4ccccc34)CC2)c(Cl)c1	-1.59
O=C(c1ccccc1)n1ccc(-c2cccs2)n1	-3.12
CC1(C(=O)O)NC(c2ccc(O)cc2O)C2C(=O)N(c3ccc(Br)cc3)C(=O)C21 (stereo not given)	5.01*
Cc1cc(C)nc(SCCc2ccncc2)n1	3.59*
Cc1cccc(NC(c2ccccc2C)c2ccc3ccc(C)nc3c2O)n1 (stereo not given)	5.34*
OCCN1CCN(CCCN2c3ccccc3Sc3ccc(Cl)cc32)CC1	31.9
O=C1C2C3c4ccccc4C(C(=O)O)(c4ccccc43)C2C(=O)N1Cc1ccccc1 (stereo not given)	1.55
Cn1nc(-c2ccccc2)cc1NC(=O)Nc1ccc(F)cc1	3.61*
COc1cc(-n2c(SCC(=O)c3ccc(Cl)cc3)nc3ccccc3c2=O)c(OC)cc1Cl	3.82*
COc1ccc(C(=O)CC2(O)C(=O)N(C)c3ccccc32)cc1OC (stereo not given)	-0.13
COC(=O)c1cn(CCOc2ccccc2)c2ccccc12	3.06*
Cc1nn(C)c2ncc3c(=O)n(Cc4ccc(Cl)cc4)n(C)c3c12	-0.09
CC1CC(=O)C2=C(C1)Nc1nc(C(F)(F)F)nn1C2c1ccccc1 (stereo not given)	5.2*
Cn1ncc2c(-n3ncc(C#N)c3N)ncnc21	0.99
Cc1ccccc1-c1cc(=O)c2cc(Cl)ccc2o1	2.17
CCOC(=O)CC(=O)CSc1nc(C)c(C)c(C)c1C#N	0.68
CCc1ccc(-c2csc(Nc3ccc(S(N)(=O)=O)cc3)n2)cc1	7.5
Cc1nnc(Nc2ccc(C)c(C)c2)s1	7.8
O=C(CS(=O)(=O)c1ccc(C(F)(F)F)cn1)NNC(=O)Nc1ccccc1	0.12
Cc1ccc(O)c(-c2cc(C(F)(F)F)[nH]n2)c1	4.1*
CCOC(=O)C1=CS/C(=C2/C(=S)C(C)(C)Nc3c(OCC)cccc32)S1	3.67*
CC(C)(C)c1csc(-c2ccc(Cc3cc(-c4ccc(F)cc4)n[nH]c3=O)cc2)n1	-1.21
SMILES	Dicer inh
O=C(N/N=C/c1cccc2ccccc12)N/N=C/c1cccc2ccccc12	0.7
COCCNC(=O)COc1ccc(Br)cc1	1.75
O=C1C(Oc2ccccc2)C(c2ccc(F)cc2)N1Cc1ccc2c(c1)OCO2 (stereo not given)	2.96
Cc1ccc(S(=O)(=O)n2nc(-c3ccc(Cl)cc3)nc2NCc2ccco2)cc1	3.39*
CC(C)(C)c1ccc(S(=O)(=O)Nc2ccc(O)c(Cl)c2)cc1	2.33
CCOc1cc(-c2ccc(OC)cc2)cc(=O)c2c(C)oc(C)c12	-0.25
CCCN1C(=O)C2(/C(=C(/O)c3ccc(OC)cc3)C(=O)C(=O)N2CCCOC)c2ccccc21 (stereo not given)	3.11*
CC1CC(=O)N(c2cc(Cl)cc(Cl)c2)C(=O)C1	2.38
N#Cc1c(-c2ccc(Cl)cc2)nc(Nc2ccc(Cl)cc2)[nH]c1=O	1.05
CC(=O)n1cc(-c2nsc(Nc3ccccc3)n2)c(C)n1	0.65
N#Cc1c(-c2ccncc2)[nH]c(=S)[nH]c1=O	3.57*
COc1ccc(Br)cc1CN1CCN(Cc2ccncc2)CC1	2.07
Cc1csc2sc(/C=C(\C#N)S(=O)(=O)c3cccs3)c(C)c12	0.35
CSc1nc(C)c2cc(C)oc2n1	4.27*
CCOc1ccc(C2c3c(oc4ccccc4c3=O)C(=O)N2Cc2ccc3c(c2)OCO3)cc1OC (stereo not given)	1.41
COC(=O)CSC1=C(C#N)C(c2ccccc2Cl)CC(=O)N1 (stereo not given)	-0.02
CC(=O)c1c(O)c2ccccc2[nH]c1=O	1
CC(=O)NNC(=O)CNC(=O)c1cc(C)cs1	0.57
CCN(CC)c1ccc([N+](=O)[O-])c(N(CC)CC)n1	-1.52
COc1ccc(S(=O)(=O)N2CCN(S(=O)(=O)c3ccc(Cl)cc3)CC2)cc1	0.66
Cc1c(Cc2c(F)cccc2Cl)c(=O)oc2cc(OC(=O)c3ccco3)ccc12	0.42
c1ccc(-c2noc(-c3cccc4ccccc34)n2)nc1	1.29
CC(=O)c1sc(SC(C)C)c2c1CC(C)(C)CC2=O	0.17
COc1ccc(NS(=O)(=O)c2ccc3c4c(cccc24)C(=O)N3)cc1	0.18
N#Cc1c(C(F)(F)F)cc(-c2ccccc2)nc1SCC(=O)N1CCCCC1	0.44
COc1ccc(OC)c(S(=O)(=O)c2ccc(Cl)cc2[N+](=O)[O-])c1	4.21*
COc1ccc(OC)c(Nc2nc(-c3ccncc3)cs2)c1	1.7
Cc1sc2nc(C)n(/N=C/c3cccs3)c(=O)c2c1C	1.93
Cc1ccnc(NC(=O)CSc2nnc3c4ccccc4n(C)c3n2)c1	1.06
O=C(C1CCCCC1)n1c2ccc(F)cc2c2nc3ccccc3nc21	0

Bioassay records from PubChem BioAssay.
